Test results as given in PubChem BioAssay (NCI).
About 83,000 compounds went through this panel and 20% of them were active in at least one assay; those are over-represented in the sample as a whole.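 96-well plates, one dose, 48 hours. Percent growth reported; active if below 10.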 Activity calls are given as the source filed them.

Tests used:
Assay in all cases: NCI-60 one-dose screen, 48 h (100 = growth as untreated, 0 = no growth, -100 = all killed)
Conditions in all cases: 10 µM unless noted
RPMI-8226 leukemia = test system: RPMI-8226 leukemia
OVCAR-8 ovarian = test system: OVCAR-8 ovarian
OVCAR-5 ovarian = test system: OVCAR-5 ovarian
OVCAR-4 ovarian = test system: OVCAR-4 ovarian
SK-OV-3 ovarian = test system: SK-OV-3 ovarian
IGROV1 ovarian = test system: IGROV1 ovarian
OVCAR-3 ovarian = test system: OVCAR-3 ovarian
HS 578T breast = test system: HS 578T breast
NCI/ADR-RES ovarian = test system: NCI/ADR-RES ovarian

Measured: growth

O=C1Nc2ccc([N+](=O)[O-])cc2C1=Nc1ccccc1
inactive: RPMI-8226 leukemia 121% | OVCAR-8 ovarian 106% | OVCAR-5 ovarian 103% | OVCAR-4 ovarian 113% | SK-OV-3 ovarian 113% | IGROV1 ovarian 98.6% | OVCAR-3 ovarian 95.3% | HS 578T breast 97.9% | NCI/ADR-RES ovarian 103%

C[C@H]1CN(C(=O)c2ccc3c(NNC(=O)c4ccncn4)nc4cc(F)c(F)cc4n23)CCN1
active: NCI/ADR-RES ovarian 3.96%
inactive: RPMI-8226 leukemia 23.6% | OVCAR-8 ovarian 17.2% | OVCAR-5 ovarian 50.4% | OVCAR-4 ovarian 34.7% | SK-OV-3 ovarian 43.7% | IGROV1 ovarian 33% | OVCAR-3 ovarian 58.2% | HS 578T breast 59.6%

O=C(CN1C(=O)/C(=C/c2ccccc2Cl)SC1=S)N1CCOCC1
inactive: RPMI-8226 leukemia 58.8% | OVCAR-4 ovarian 78.2% | SK-OV-3 ovarian 124% | IGROV1 ovarian 107% | OVCAR-3 ovarian 77.1% | HS 578T breast 106% | NCI/ADR-RES ovarian 95.5%

O=C1NC(=O)/C(=C/c2ccccc2OCc2cc3ccccc3nc2Cl)S1
inactive: RPMI-8226 leukemia 93.7% | OVCAR-8 ovarian 68.4% | OVCAR-5 ovarian 112% | OVCAR-4 ovarian 88.2% | IGROV1 ovarian 91.5% | OVCAR-3 ovarian 71.7% | HS 578T breast 28.8% | NCI/ADR-RES ovarian 87.6%

CN1CCc2c(sc3ncnc(N/N=C/c4ccc(Cl)cc4Cl)c23)C1
active: RPMI-8226 leukemia -9.12% | OVCAR-8 ovarian 6.87% | OVCAR-5 ovarian -18.6% | OVCAR-4 ovarian -40.6% | SK-OV-3 ovarian 0.686% | OVCAR-3 ovarian -56.5% | NCI/ADR-RES ovarian 8.35%
inactive: IGROV1 ovarian 30.4%

CN1CCN(c2ccc(C(=O)/C=C/c3cc(C(F)(F)F)cc(C(F)(F)F)c3)cc2)CC1
active: RPMI-8226 leukemia -19.4% | OVCAR-5 ovarian -95.8% | OVCAR-4 ovarian -23.8% | SK-OV-3 ovarian -89.5% | IGROV1 ovarian -36.6% | OVCAR-3 ovarian -54.4% | NCI/ADR-RES ovarian -39.3%
inactive: HS 578T breast 26.9%

O=C(N/N=C/c1ccc(-c2ccc(O)cc2)s1)c1[nH]c2ccc(Br)cc2c1-c1ccccc1
inactive: OVCAR-8 ovarian 25.1% | OVCAR-5 ovarian 18.7% | OVCAR-4 ovarian 20.3% | SK-OV-3 ovarian 31.6% | IGROV1 ovarian 12.9% | OVCAR-3 ovarian 21.4%
active: RPMI-8226 leukemia -8.25% | NCI/ADR-RES ovarian -27.4%

O=c1oc2ccccc2cc1-c1csc(N=Nc2c(O)[nH]c3ccc(Cl)cc23)n1
inactive: RPMI-8226 leukemia 117% | OVCAR-8 ovarian 110% | OVCAR-5 ovarian 116% | OVCAR-4 ovarian 99.5% | SK-OV-3 ovarian 94.1% | IGROV1 ovarian 120% | OVCAR-3 ovarian 102% | NCI/ADR-RES ovarian 103%

O=C(Cn1c(/C=C/c2cccc([N+](=O)[O-])c2)nc2ccccc2c1=O)Nc1ccccc1
inactive: RPMI-8226 leukemia 113% | OVCAR-8 ovarian 35.7% | OVCAR-4 ovarian 98% | SK-OV-3 ovarian 49.4% | IGROV1 ovarian 106% | OVCAR-3 ovarian 54.6% | HS 578T breast 87.2% | NCI/ADR-RES ovarian 65%

C=C1CC[C@@H]2[C@]3(C)COC(c4cn[nH]c4-c4cccc(Cl)c4)O[C@@H]3CC[C@@]2(C)[C@@H]1C/C=C1/C(=O)OCC1O (stereo partly drawn)
inactive: OVCAR-4 ovarian 35.2% | SK-OV-3 ovarian 49.6%
active: RPMI-8226 leukemia -11.7% | OVCAR-8 ovarian -23.3% | OVCAR-5 ovarian -62% | IGROV1 ovarian -44.1% | OVCAR-3 ovarian -62% | NCI/ADR-RES ovarian -56.4%

COc1ccc(C2CC(c3ccc(S(=O)(=O)NCCNc4nc(Nc5ccc(F)cc5)nc(N(C)C)n4)cc3)=Nc3c(N)nc(N)nc3N2)cc1 (stereo not drawn)
inactive: RPMI-8226 leukemia 24% | OVCAR-8 ovarian 79.5% | OVCAR-5 ovarian 98.8% | OVCAR-4 ovarian 83.7% | SK-OV-3 ovarian 108% | IGROV1 ovarian 95.7% | OVCAR-3 ovarian 95.4% | HS 578T breast 70.6% | NCI/ADR-RES ovarian 99.9%

C=CC(=O)Nc1ccc(C)c(Oc2ccc(Cl)cc2)c1
inactive: RPMI-8226 leukemia 23.8% | OVCAR-8 ovarian 38.5% | OVCAR-4 ovarian 56.2% | SK-OV-3 ovarian 77.4% | IGROV1 ovarian 46.4% | OVCAR-3 ovarian 36.6% | HS 578T breast 51.8% | NCI/ADR-RES ovarian 37.3%
